A selection: hits, their analogues and other compounds. The true share with any hit is near 1.6%.
F-actin modifier – alters cytoskeleton assembly in HUVEC cells; HUVEC TNFa F-actin phalloidin imaging, high content; inhibition, % at 2 µM; actives 0.18% (n = 91,000); AID 836;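 active = inhibition above the batch mean plus 3 SD and confirmed as a hit by visual image inspection, cut at about 30% in these data, passing the limit was not always enough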
TNFa cytotox – toxic to HUVEC cells under TNF alpha stimulation; cell count reduction, % at 2 µM; actives 0.17% (n = 93,000); HUVEC TNFalpha-stimulated, Hoechst cell count, imaging;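 active = cell count reduction exceeding the screen mean by over 5 SD, scaled to untreated wells per plate, cut at about 78% in these data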;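 note: cells counted after 24 h of TNF alpha exposure following the 1 h pretreatment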
INS promoter inh – TRM-6 insulin promoter activity inhibition | TRM-6 cells (human fetal islet line), insulin promoter-eGFP reporter, imaging; reporter expression induced with tamoxifen | inhibition, % at 2 µM | actives 0.9% (n = 130,000);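 active = inhibition above the mean plus 3 SD, with well images judged a real hit on visual review, cut at about 60% in these data, passing the limit was not always enough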
Phagocytosis inh – blocks phagocytosis by macrophages. J774A.1 macrophage IgG-bead phagocytosis, imaging. inhibition, % at 5 µM. actives 0.07% (n = 110,000). AID 1029;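 active = inhibition above the mean of the plate negative controls plus 5 SD, cut at about 13% in these data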;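 note: phagocytic index as fraction of beads internalized from green versus red external bead signal; plate controls were DMSO negative control for no effect and cytochalasin-D positive control for full effect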
VCAM1 TNFa inh – reduces TNF alpha induced VCAM1 expression in HUVEC; HUVEC TNFa-induced VCAM-1 immunofluorescence, high-content imaging; inhibition, % at 2 µM; actives 0.48% (n = 95,000); AID 802;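 active = inhibition above the batch mean plus 3 SD, with images confirmed as a hit by eye, cut at about 37% in these data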;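 note: 0% = TNF-stimulated DMSO wells and 100% = unstimulated control wells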
E-sel TNF inh – TNF alpha driven E-selectin expression inhibition; HUVEC TNFa-induced E-selectin immunofluorescence, high content; inhibition, % at 2 µM; actives 0.71% (n = 120,000);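 active = inhibition above the batch mean plus 3 SD, and confirmed as a hit on visual image review, cut at about 43% in these data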;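 note: 0% = TNF-stimulated DMSO wells and 100% = unstimulated control wells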
Starred values were filed as active, the others as inactive; ? = inconclusive; . = no result given.

SMILES | F-actin modifier | TNFa cytotox | INS promoter inh | Phagocytosis inh | VCAM1 TNFa inh | E-sel TNF inh
Cc1cc(C)c(C#N)c(=N)o1 | 19 | 10 | . | 0 | -3 | 62*
COc1cc(NC(=O)CN2C(=O)NC(c3ccccc3)(c3ccccc3)C2=O)c(C)cc1[N+](=O)[O-] | . | . | 40 | -4 | . | .
CC(C)CSc1nsc(N)n1 | 0 | -8 | 86* | -1 | 6 | 15
CCCCc1ccc(-n2c(Cc3cccs3)n[nH]c2=S)cc1 | . | . | . | . | . | -37
Cn1c(-c2cccc(Br)c2)cnc1NCc1cccnc1 | 2 | -44 | 33 | 2 | 4 | -1
CC(=O)NC(C)C(=O)OCC(=O)Nc1ccc(Br)cc1 (centres undefined) | -3 | 1 | 89* | 0 | 21 | 1
Cc1ccc(C2CC(=O)N(c3ccc(F)cc3)C3=C2C(=O)CCC3)cc1 (centres undefined) | 23 | 13 | -5 | 0 | 4 | 100*
COc1ccc(OC)c(NC(=O)c2ccccc2N(Cc2ccccc2)S(C)(=O)=O)c1 | . | . | 17 | . | . | .
NC(=O)c1ccccc1N/C=C/C(=O)c1ccc(Cl)cc1Cl | -5 | -15 | 74* | . | 9 | 4
CCOc1ccc(-n2c(SCC(=O)Nc3ccc(OC)cc3)nc3c(c2=O)SCC3)cc1 | 7 | 82* | 27 | . | 60* | -13
COCCOC(=O)c1c(NC(=O)CN2CCOCC2)sc(C(N)=O)c1C | -14 | -8 | . | -1 | 0 | 72*
COc1ccc(C2=NNC(c3cccs3)=Nc3ccc(OC)cc32)cc1 | -16 | -18 | 56 | . | 9 | 74*
Cn1cccc1C(=O)OCC(=O)Nc1cc(C(C)(C)C)nn1-c1ccccc1 | 72* | -6 | . | 0 | -7 | 12
Cc1ccc(-c2cc(C(=O)NCc3ccco3)no2)cc1 | 10 | -19 | -93 | -2 | -6 | -8
COc1ccccc1CNC(=O)CSc1ccc(-c2ccncc2)nn1 | . | . | 17 | . | . | 5
COc1ccc(C2(CNC(C)=O)CCCC2)cc1OC | 3 | -2 | -55 | 4 | -9 | .
O=C(Cn1ncc(Cl)c(Cl)c1=O)N1CCc2ccccc21 | . | . | -431 | . | . | 100*
CCOC(=O)C1CCN(C(=O)c2cn(CCOC)c(=O)c3c2c2ccccc2n3C)CC1 | 39* | 57 | . | 0 | -14 | -41
Cc1ccc2c(c1)C(c1ccc(F)cc1)N(C(=O)c1cc3ccccc3oc1=O)CC(=O)N2 (centres undefined) | . | . | -10 | . | . | 95*
CC(C)(C)C1CCC(=NOC(=O)c2ccc(F)cc2)CC1 (centres undefined) | . | . | 0 | . | . | .
COc1cc(OC)c(C(=O)Oc2ccc3c(c2)OCO3)cc1OC | -13 | 20 | . | 2 | 7 | .
CC(C)Sc1nc2ncnc(N)c2[nH]1 | . | . | 44 | . | . | -12
CCOC(=O)n1c(SCC(N)=O)nc2ccccc21 | -4 | -13 | -21 | . | 7 | -27
CCOC1=NN(c2ncc(C(F)(F)F)cc2Cl)C(=O)/C1=C/N(C)C | . | . | 38 | . | . | -19
Cc1c(C#N)c(O)n(CCO)c(=O)c1N=Nc1ccc(S(N)(=O)=O)cc1 | . | . | -5 | . | . | .
SMILES | F-actin modifier | TNFa cytotox | INS promoter inh | Phagocytosis inh | VCAM1 TNFa inh | E-sel TNF inh
CCOCCCn1c(=S)[nH]c2ncccc2c1=O | . | -31 | 100* | 4 | -3 | -21
CCN(c1ccccc1)S(=O)(=O)c1ccc(C(=O)Nc2nnc(C3CC3)o2)cc1 | . | . | 78* | . | . | 3
Cc1cnc(NC(=O)c2ccco2)s1 | -15 | 89* | -38 | -1 | 6 | .
CN(CC(=O)Nc1ccc(Cl)cc1)c1ccc(S(=O)(=O)N2CCCCC2)cc1[N+](=O)[O-] | . | . | . | -2 | . | 62*
c1ccc(-c2nnc(CSc3nncs3)o2)cc1 | 13 | -7 | 14 | 0 | 93* | 4
Clc1ccc(Nc2nc3cccnc3s2)cc1 | . | . | . | . | . | 72*
CC(=O)/C(=N\Nc1ccccc1)Sc1nncn1C | . | . | -38 | -2 | . | .
CCN1CCN(CC(=O)Nc2c(C(=O)OC)[nH]c3cccc(Cl)c23)CC1 | 19 | -23 | 79* | -2 | -11 | .
O=C1NC(=O)/C(=C\c2ccccc2Oc2ccc(F)c(F)c2)S1 | -4 | -16 | 32 | 1 | 0 | 27
CCOc1ccccc1N/C=C(\C#N)c1nc2ccccc2n1C | 13 | -30 | 72* | -1 | 5 | 10
c1ccc(CCn2nnnc2C(c2cccs2)N2CCOCC2)cc1 (centres undefined) | . | . | . | -2 | . | .
Cc1nc2scc(-c3ccccc3)c2c(=O)n1N | -20 | 0 | . | 0 | 2 | .
O=C(COC(=O)c1ccccc1F)Nc1cccnc1Cl | . | . | . | . | . | -12
COc1cccc(Nc2nc3ccc(OC)cc3s2)c1 | . | . | 71* | . | . | 2
c1ccc(Cc2nnc(-c3ccccc3)o2)cc1 | 2 | 4 | 33 | 0 | -6 | -8
CCOC(=O)c1c(NC(=O)CN2CCOCC2)sc(C(=O)NC)c1C | -8 | 0 | 7 | 1 | 3 | -3
CC(=O)N1CC=CC1(C)C(=O)O (centres undefined) | . | . | 24 | . | . | .
COC(=O)c1ccccc1NC(=O)c1ccc(-c2cccc(Cl)c2)o1 | ? | . | 0 | 0 | . | 44*
Cc1ccc(-c2cc(NC(=O)CCl)n(-c3ccccc3)n2)cc1 | -3 | -13 | 40 | -1 | 1 | 86*
NC(=O)[C@@H]1CCCNc2c(I)cc([N+](=O)[O-])cc2C(=O)N[C@@H](CCCN=C(N)N)C(=O)N[C@@H](CCCN=C(N)N)C(=O)N1 | . | . | 14 | . | . | -23
Nc1ccc2c(c1)CC(=O)c1ccccc1S2 | . | . | 77* | -1 | . | 4
FC(F)Oc1ccc(NC(=S)NCC2COc3ccccc3O2)cc1 (centres undefined) | . | . | 11 | -7 | . | .
CCC(C(=O)OCn1nnc2ccccc2c1=O)c1ccccc1 (centres undefined) | . | . | -35 | . | . | -3
Cc1ccc(-n2c(C)cc(/C=c3/sc4nc5ccccc5n4c3=O)c2C)cc1 | . | -6 | 13 | -2 | 5 | 4
CC(NC(=O)COC(=O)Cc1ccsc1)c1ccccc1 (centres undefined) | . | . | -7 | 6 | . | 20
SMILES | F-actin modifier | TNFa cytotox | INS promoter inh | Phagocytosis inh | VCAM1 TNFa inh | E-sel TNF inh
Cc1cccc(-n2c(=O)[nH]c3c(C(N)=O)nc(CC(C)C)nc32)c1 | -15 | -18 | 82* | -2 | -11 | .
Cc1cc(C)c(OCC(=O)Nc2ccc(NC(=O)c3ccco3)cc2)c([N+](=O)[O-])c1 | . | . | 64* | -3 | . | 4
Cc1ccc(OCCCCNC2CCCCC2)c(C)c1 | . | . | -30 | . | . | .
O=C(C1CN(S(=O)(=O)c2ccccc2)CCN1S(=O)(=O)c1ccccc1)N1CCCCCC1 (centres undefined) | 0 | 48 | 100* | 2 | 16 | 11
CN1CCN(C(c2ccc(F)cc2)c2nnnn2Cc2cccs2)CC1 (centres undefined) | . | . | . | -2 | . | 57*
Cc1ccc(C2=Nc3ccccc3N=C(C(Cl)Cl)C2)cc1 | . | . | 82* | . | . | -18
NC(=O)[C@@H]1CCCCNc2c(I)cc([N+](=O)[O-])cc2C(=O)N[C@@H](CCC(=O)O)C(=O)N[C@@H](CO)C(=O)N1 | . | . | 60* | . | . | -17
Cc1ccc(-c2nnn(CC(=O)N(C)C3CCCCC3)n2)o1 | . | . | 74* | . | . | .
CCN(CC)CCOC(=O)c1ccc(NC(=O)c2ccc(Cl)c(S(=O)(=O)N3CCCCCC3)c2)cc1 | . | . | 36 | . | . | .

Assay outcomes from PubChem.
